Measurements reported in PubChem BioAssay (NCI).
Compounds without any hit were thinned out: in the full panel of roughly 83,000, 20% have a hit.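 Single-dose data. Exposure time 48 hours. Values below 10 considered active.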 Calls of active or inactive are those of the source.

Key:
Experiment in all cases: NCI-60 one-dose screen, 48 h (100 = growth as untreated, 0 = no growth, -100 = all killed)
Conditions in all cases: 10 µM unless noted
[1] = test system: DU-145 prostate
[2] = test system: K-562 leukemia
[3] = test system: MALME-3M melanoma
[4] = test system: MDA-MB-231 breast
[5] = test system: RXF 393 renal
[6] = test system: SF-268 CNS
[7] = test system: SF-295 CNS
[8] = test system: SF-539 CNS
[9] = test system: UACC-257 melanoma
[10] = test system: M14 melanoma

Measured: growth

Nc1nnc(-c2c[nH]c3ccc(Br)cc23)c(-c2c[nH]c3ncc(Br)cc23)n1
active: [5] 2.79%
inactive: [1] 55.7% | [2] 18.8% | [3] 39.2% | [4] 45.8% | [6] 47.7% | [7] 41.2% | [8] 41.5% | [9] 59.5% | [10] 38.6%

CN(C)CCn1c2ccccc2c2nc3ccc([N+](=O)[O-])cc3nc21
active: [1] 7.7% | [2] 8.19% | [3] -14.4% | [4] 5.52% | [7] 0.988% | [8] -2.27% | [9] -13.2%
inactive: [5] 10.1% | [6] 24.7% | [10] 17.9%

S=C(Nc1ccccc1)Nc1ccc(OCc2nc3ccccc3[nH]2)cc1
inactive: [1] 43.8% | [2] 15% | [3] 51.6% | [4] 37% | [5] 75.1% | [6] 24.1% | [7] 24.2% | [8] 30.7% | [9] 48.2% | [10] 36.9%

Cc1occc1C(=O)NN1C(=O)/C(=C/C=C/c2ccc([N+](=O)[O-])o2)SC1=S
active: [1] -57.7% | [3] -78.6% | [4] -89% | [5] -88.1% | [6] -64.3% | [8] -99.4% | [9] -44.5% | [10] -65.1%
inactive: [2] 11.2% | [7] 47%

CCOC(=O)C1=C(N)N(c2ccccc2)C2=C(C(=O)CC(C)(C)C2)C1c1ccc([N+](=O)[O-])cc1 (stereo not given)
inactive: [1] 106% | [2] 83.7% | [3] 120% | [4] 97.4% | [5] 101% | [6] 106% | [7] 96.2% | [8] 94.3% | [9] 112% | [10] 99.5%

CC12CC[C@@H]3[C@]4(C)COC(c5cn[nH]c5-c5cccc(Br)c5)O[C@@H]4CC[C@@]3(C)[C@@H]1CC(C1=CCOC1=O)O2 (stereo not given in full)
active: [5] 6.19%
inactive: [1] 53.5% | [2] 15% | [3] 37.7% | [4] 35.1% | [6] 47% | [7] 34.9% | [8] 54.8% | [9] 41.8% | [10] 22.3%

Cc1cccc(NC(=O)CN2CCN(c3ncnc4c3cnn4-c3ccccc3)CC2)c1
inactive: [1] 96.7% | [2] 67.5% | [3] 99.4% | [4] 87.4% | [5] 90% | [6] 88.4% | [7] 117% | [8] 102% | [9] 102% | [10] 94.4%

CC1=C(C#N)C2=NNCC(c3ccccc3)=NN2C(c2ccccc2)=C1
inactive: [1] 111% | [2] 110% | [3] 93.3% | [4] 105% | [5] 131% | [6] 134% | [7] 103% | [8] 102% | [9] 96.6% | [10] 103%

C=C1CC[C@@H]2[C@]3(C)COC(c4ccco4)O[C@@H]3CC[C@@]2(C)[C@@H]1C/C=C1/C(=O)OCC1OC(C)=O (stereo not given in full)
inactive: [1] 48.8% | [4] 48.8% | [5] 27.5% | [6] 67.8% | [7] 59.5% | [9] 58.7% | [10] 19%
active: [2] 3.97% | [3] -60.3% | [8] -47.3%

COc1ccc2[nH]c(O)c(N=NC(=O)Cn3c(-c4ccccc4)nc4cc(C)ccc43)c2c1
active: [3] -48% | [4] -26.3% | [5] -35.6% | [8] -28.1% | [10] 9.19%
inactive: [1] 38.2% | [2] 12.3% | [6] 38.5% | [7] 44.9% | [9] 21.7%

CC1[C@H]2[C@H](C[C@H]3[C@@H]4CC=C5c6sc(Nc7ccccc7F)nc6CC[C@]5(C)[C@H]4CC[C@@]32C)O[C@]12CC[C@@H](C)CO2 (stereo not given in full)
active: [1] -48.6% | [2] 1.23% | [3] -73.9% | [4] -57.5% | [5] -88.7% | [6] -53.5% | [7] -75.5% | [8] -87.9% | [9] -85.1% | [10] -87.8%

Cc1nc(Nc2ccccn2)sc1C(=O)CC(SCC(=O)Nc1ccc(Cl)cc1)c1ccccc1F (stereo not given)
active: [1] -35.3% | [4] -40.1% | [5] 1.73% | [7] 2% | [8] -58.4% | [10] 1.45%
inactive: [2] 11.8% | [3] 27.5% | [6] 22.4% | [9] 36.9%

C=C1CCC2C3(C)COC(c4ccc(F)cc4)OC3CCC2(C)C1CC(O)C1=CCOC1=O (stereo not given)
inactive: [1] 59.3% | [2] 15.2% | [3] 63.2% | [4] 53.5% | [5] 35.7% | [6] 103% | [7] 64.7% | [8] 56.3% | [9] 57.9% | [10] 24.7%

NC(=S)Nc1cccc(NC(N)=S)c1
inactive: [1] 101% | [3] 84.3% | [4] 89.7% | [5] 104% | [6] 90.9% | [7] 90.2% | [8] 100% | [9] 98.1% | [10] 125%
active: [2] 9.26%

COc1cc2c3c(n(CCCN4CCC[C@@H]4CO)c(=O)c2cc1OC)-c1cc2c(cc1C3=O)OCO2
active: [1] -100% | [2] 2.24% | [3] -85.6% | [4] -93.3% | [5] -66.5% | [6] -60.8% | [7] -86% | [8] -98.2% | [10] -85.9%
inactive: [9] 71.2%

C#CCOc1ccc(/C=N/Nc2nc(-c3cc4cc(Br)ccc4oc3=O)cs2)cc1OC
inactive: [1] 69.1% | [2] 58% | [3] 59.4% | [4] 36.3% | [5] 58.1% | [6] 59.6% | [7] 24.2% | [8] 25.1% | [9] 86.4% | [10] 79.4%

Cc1ccc([C@H]2C(C(=O)c3ccc(Cl)cc3)C3(N[C@@H]2c2ccccc2)C(=O)Nc2ccc(Cl)cc23)cc1 (stereo not given in full)
inactive: [1] 71.8% | [2] 22.2% | [3] 87.2% | [4] 50.7% | [5] 27% | [6] 55.8% | [7] 48.2% | [8] 77% | [9] 69.8% | [10] 44.8%

CN(C)c1nc(NCCNS(=O)(=O)c2ccc(C(=O)/C=C/c3ccc(F)cc3)cc2)nc(Nc2ccc(F)cc2)n1
active: [1] -83.9% | [2] -21.9% | [3] -83.3% | [4] -93% | [5] -97% | [6] -59% | [7] -78.3% | [8] -99.7% | [9] -80.6% | [10] -83%

Cn1cc(-c2cc3nc(-c4cn(C)c5ncccc45)cc(N)n3n2)c2ccccc21
inactive: [1] 40.9% | [6] 15%
active: [2] -34.9% | [3] -47.8% | [4] -19.9% | [5] -50.4% | [7] -30.6% | [8] -78.7% | [9] -49.7% | [10] 5.56%

O=C(Cn1c(/C=C/c2ccccc2)nc2ccccc2c1=O)Nc1ccc(Cl)cc1
active: [4] 4.32% | [5] -8.9%
inactive: [1] 71.3% | [2] 85.2% | [3] 59.1% | [6] 75.2% | [7] 59.1% | [8] 58.7% | [9] 83.6% | [10] 81.7%

Cn1cc(-c2nnc(N)nc2-c2c[nH]c3ccccc23)c2cccnc21
inactive: [1] 76.9% | [2] 15.7% | [3] 38.2% | [4] 48.5% | [5] 71.1% | [6] 65.9% | [7] 32% | [8] 49.3% | [9] 62.3% | [10] 20.8%

CCCCSc1nc(Nc2ccc(S(N)(=O)=O)cc2)c(C#N)c(-c2cc(OC)c(OC)c(OC)c2)n1
active: [2] 3.62% | [3] 8.31%
inactive: [1] 54.1% | [4] 42.5% | [5] 32.8% | [6] 60.7% | [7] 24.2% | [8] 38.1% | [9] 61.7% | [10] 33.3%

O=C(c1ccc(OCCN2CCOCC2)cc1)C1[C@H](c2ccc(Cl)cc2)[C@@H](c2ccccc2)NC12C(=O)Nc1ccc(Br)cc12 (stereo not given in full)
inactive: [1] 41.6% | [3] 56.3% | [4] 18.2% | [6] 39.6% | [7] 21.8% | [8] 35% | [9] 39.7% | [10] 23.8%
active: [2] 1.09% | [5] -1.59%

C#CCOc1ccc(/C=N/Nc2nc(-c3ccc(F)cc3)cs2)cc1OC
inactive: [1] 89% | [2] 25% | [3] 86.3% | [4] 73.5% | [5] 24% | [6] 84.8% | [7] 79.2% | [8] 70.6% | [9] 63.7% | [10] 61.3%

O=c1[nH]c(=O)c2c(-c3cc4ccccc4oc3=O)ccnc2[nH]1
inactive: [1] 88% | [2] 106% | [3] 64% | [4] 64.9% | [5] 69.5% | [6] 79.6% | [8] 70.2% | [9] 103% | [10] 91.4%
active: [7] 3.14%

Cc1ccc(C(=O)CSc2nc3ccc(F)cc3c(=O)n2-c2ccc(Cl)cc2)cc1
active: [5] -10.6% | [7] 4.69% | [8] 2.03%
inactive: [1] 50.4% | [2] 88.8% | [3] 39.6% | [4] 13.7% | [6] 28.9% | [9] 70.4% | [10] 56.5%
